Source: PubChem BioAssay AID1159580 (chemical genetic matrix, 2015)
About 2,000 (36%) of roughly 5,500 compounds were called active. Not shown: some 18% with an inconclusive outcome. No stated cut-off is given here; in the data, active means normalized growth mostly below about 0.91 (no sharp cut-off); inconclusive means no clear call, values can overlap the other calls; inactive means mostly above about 0.92. The list shows a part of the results.

Assay: chemical genetic growth profiling, strain panel (AID 1159580);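 further: tested at 20 µM; growth read once vehicle control cultures reached saturation at 30 °C; 1 = growth at the plate median or of vehicle wells; lower values mean less growth of the strain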
Conditions: growth OD

Measured: normalized growth

CC(=C(CCOP(=O)(O)O)SC(=O)c1ccccc1)N(C=O)Cc1cnc(C)nc1N
inactive: S. cerevisiae deletion strains, locus YAL013W, strain DEP1, active compounds read low 1.01 | S. cerevisiae deletion strains, locus YBR021W, strain FUR4, active compounds read low 1.01 | S. cerevisiae deletion strains, locus YBR229C, strain ROT2, active compounds read low 1.01 | S. cerevisiae deletion strains, locus YCL029C, strain bik1, active compounds read low 1 | S. cerevisiae deletion strains, locus YDL035C, strain GPR1, active compounds read low 1.02 | S. cerevisiae deletion strains, locus YDL074C, strain BRE1, active compounds read low 1.01 | S. cerevisiae deletion strains, locus YDL101C, strain DUN1, active compounds read low 1.01 | S. cerevisiae deletion strains, locus YDL134C, strain PPH21, active compounds read low 1.02 | S. cerevisiae deletion strains, locus YDL185W, strain tfp1, active compounds read low 1.01 | S. cerevisiae deletion strains, locus YDL192W, strain arf1, active compounds read low 1.01 | S. cerevisiae deletion strains, locus YDR101C, strain arx1, active compounds read low 1 | S. cerevisiae deletion strains, locus YDR150W, strain NUM1, active compounds read low 1.01 | S. cerevisiae deletion strains, locus YDR162C, strain NBP2, active compounds read low 1.01 | S. cerevisiae deletion strains, locus YDR318W, strain mcm21, active compounds read low 1.02 | S. cerevisiae deletion strains, locus YDR388W, active compounds read low 1.01 | S. cerevisiae deletion strains, locus YDR502C, strain sam2, active compounds read low 1.01 | S. cerevisiae deletion strains, locus YEL061C, strain CIN8, active compounds read low 1.01 | S. cerevisiae deletion strains, locus YER110C, active compounds read low 1.02 | S. cerevisiae deletion strains, locus YER155C, strain BEM2, active compounds read low 1.01 | S. cerevisiae deletion strains, locus YER167W, strain BCK2, active compounds read low 1.01 | S. cerevisiae deletion strains, locus YGL078C, strain dbp3, active compounds read low 1.02 | S. cerevisiae deletion strains, locus YGL086W, strain mad1, active compounds read low 1.01 | S. cerevisiae deletion strains, locus YGL248W, strain PDE1, active compounds read low 1 | S. cerevisiae deletion strains, locus YGR135W, strain pre9, active compounds read low 1.02 | S. cerevisiae deletion strains, locus YGR229C, strain SMI1, active compounds read low 1.02 | S. cerevisiae deletion strains, locus YGR252W, strain gcn5, active compounds read low 1 | S. cerevisiae deletion strains, locus YHR030C, strain SLT2, active compounds read low 1.01 | S. cerevisiae deletion strains, locus YHR079C, strain IRE1 (second series), active compounds read low 1.01 | S. cerevisiae deletion strains, locus YHR094C, strain hxt1, active compounds read low 1.01 | S. cerevisiae deletion strains, locus YHR129C, strain ARP1, active compounds read low 1 | S. cerevisiae deletion strains, locus YHR200W, strain rpn10, active compounds read low 1.01 | S. cerevisiae deletion strains, locus YIL066C, strain RNR3, active compounds read low 1.02 | S. cerevisiae deletion strains, locus YIL073C, strain SPO22, active compounds read low 1.05 | S. cerevisiae deletion strains, locus YIL125W, strain kgd1, active compounds read low 1.01 | S. cerevisiae deletion strains, locus YIR030C, strain dcg1, active compounds read low 1.02 | S. cerevisiae deletion strains, locus YJL095W, strain BCK1, active compounds read low 1.01 | S. cerevisiae deletion strains, locus YJL134W, strain LCB3, active compounds read low 1.01 | S. cerevisiae deletion strains, locus YJL168C, strain set2, active compounds read low 1.01 | S. cerevisiae deletion strains, locus YJL187C, strain SWE1 (second series), active compounds read low 1.01 | S. cerevisiae deletion strains, locus YJR043C, strain POL32, active compounds read low 1.01 | S. cerevisiae deletion strains, locus YJR075W, strain HOC1, active compounds read low 1.01 | S. cerevisiae deletion strains, locus YKL009W, strain mrt4, active compounds read low 1.01 | S. cerevisiae deletion strains, locus YKL068W, active compounds read low 1.02 | S. cerevisiae deletion strains, locus YKL085W, strain MDH1 (second series), active compounds read low 1.01 | S. cerevisiae deletion strains, locus YKL085W, strain MDH1, active compounds read low 1.01 | S. cerevisiae deletion strains, locus YKL190W, strain CNB1, active compounds read low 1.01 | S. cerevisiae deletion strains, locus YKR001C, strain vps1, active compounds read low 1.01 | S. cerevisiae deletion strains, locus YLR039C, strain RIC1, active compounds read low 1.02 | S. cerevisiae deletion strains, locus YLR058C, strain SHM2, active compounds read low 1.02 | S. cerevisiae deletion strains, locus YLR102C, strain apc9, active compounds read low 1.01 | S. cerevisiae deletion strains, locus YLR262C, strain YPT6, active compounds read low 0.991 | S. cerevisiae deletion strains, locus YLR268W, strain sec22, active compounds read low 1 | S. cerevisiae deletion strains, locus YLR330W, strain CHS5, active compounds read low 1.01 | S. cerevisiae deletion strains, locus YLR342W, strain FKS1 (second series), active compounds read low 1 | S. cerevisiae deletion strains, locus YLR371W, strain rom2, active compounds read low 1.02 | S. cerevisiae deletion strains, locus YLR418C, strain cdc73, active compounds read low 1.02 | S. cerevisiae deletion strains, locus YML016C, strain PPZ1, active compounds read low 1.01 | S. cerevisiae deletion strains, locus YML032C, strain rad52, active compounds read low 1.01 | S. cerevisiae deletion strains, locus YML124C, strain tub3, active compounds read low 1.01 | S. cerevisiae deletion strains, locus YMR078C, strain ctf18, active compounds read low 1.01 | S. cerevisiae deletion strains, locus YMR223W, strain ubp8, active compounds read low 1.02 | S. cerevisiae deletion strains, locus YMR263W, strain SAP30, active compounds read low 1.01 | S. cerevisiae deletion strains, locus YMR307W, strain GAS1, active compounds read low 1.03 | S. cerevisiae deletion strains, locus YNL067W, strain RPL9B, active compounds read low 1.01 | S. cerevisiae deletion strains, locus YNL128W, strain TEP1, active compounds read low 1.02 | S. cerevisiae deletion strains, locus YNL233W, strain BNI4, active compounds read low 1.03 | S. cerevisiae deletion strains, locus YNL250W, strain rad50, active compounds read low 1.01 | S. cerevisiae deletion strains, locus YNL271C, strain bni1, active compounds read low 1.02 | S. cerevisiae deletion strains, locus YNL298W, strain CLA4, active compounds read low 1.01 | S. cerevisiae deletion strains, locus YNL307C, strain MCK1, active compounds read low 1.02 | S. cerevisiae deletion strains, locus YNL322C, strain KRE1, active compounds read low 1.01 | S. cerevisiae deletion strains, locus YNR052C, strain pop2, active compounds read low 1.02 | S. cerevisiae deletion strains, locus YOL006C, strain TOP1, active compounds read low 1.01 | S. cerevisiae deletion strains, locus YOL012C, strain htz1 1.14 | S. cerevisiae deletion strains, locus YOL147C, strain pex11, active compounds read low 1.02 | S. cerevisiae deletion strains, locus YOR061W, strain CKA2, active compounds read low 1.01 | S. cerevisiae deletion strains, locus YOR069W, strain VPS5, active compounds read low 1.01 | S. cerevisiae deletion strains, locus YOR136W, strain idh2, active compounds read low 1.02 | S. cerevisiae deletion strains, locus YOR144C, strain elg1, active compounds read low 1.01 | S. cerevisiae deletion strains, locus YOR184W, strain ser1, active compounds read low 1.02 | S. cerevisiae deletion strains, locus YOR316C, strain cot1, active compounds read low 1.01 | S. cerevisiae deletion strains, locus YPL055C, strain LGE1, active compounds read low 1.01 | S. cerevisiae deletion strains, locus YPR119W, strain clb2, active compounds read low 1 | S. cerevisiae deletion strains, locus YPR141C, strain kar3, active compounds read low 1.02 | S. cerevisiae deletion strains, locus YPR163C, strain tif3, active compounds read low 1.01 | S. cerevisiae deletion strains, locus YPR167C, strain met16, active compounds read low 1.01 | S. cerevisiae deletion strains, strain wtn01, active compounds read low 1.01 | S. cerevisiae strains, strain wild type, active compounds read low 1.01
